# The supplement of paper PMC13380429
# Columns and labels:
# [1] = test system: Vero E6 infected with SARS-CoV-2; assay: morphology score (similarity to uninfected cells); higher = more like uninfected cells; details: 24 h
# [2] = test system: Vero E6 infected with SARS-CoV-2; assay: SARS-CoV-2 infection rate relative to infected DMSO; higher = more infection, active = 60 or less; details: 24 h
# [3] = test system: Vero E6 infected with SARS-CoV-2; assay: inhibition of SARS-CoV-2 cytopathic effect; higher = more antiviral protection, active = above 15; details: 48 h
smiles,measurement,setting,value
CCN1CCC[C@H]1CNC(=O)c1c(O)c(Cl)cc(Cl)c1OC [raclopride] (10 µM),morphology score,[1],0.124
same,SARS-CoV-2 infection rate,[2],104% (inactive)
NC(=O)C1=CN([C@@H]2O[C@H](COP(=O)(O)OP(=O)(O)OC[C@H]3O[C@@H](n4cnc5c(N)ncnc54)[C@H](O)[C@@H]3O)[C@@H](O)[C@H]2O)C=CC1 [coenzyme-I] (10 µM),morphology score,[1],0.00507
same,SARS-CoV-2 infection rate,[2],103% (inactive)
Cc1[nH]c2ccc(F)cc2c1-c1nc2c3cccnc3c3ncccc3c2[nH]1 (10 µM),morphology score,[1],0.21
same,SARS-CoV-2 infection rate,[2],102% (inactive)
Cc1cc(O)cc(C)c1Cl [chloroxylenol] (10 µM),morphology score,[1],0.0293
same,SARS-CoV-2 infection rate,[2],99% (inactive)
COC(=O)Nc1ccc(-c2nc(N3CCOCC3)c3cnn(C4CCN(C(=O)OC)CC4)c3n2)cc1 (0.833333 µM),morphology score,[1],0.00734
same,SARS-CoV-2 infection rate,[2],120% (inactive)
CN(C)CC[C@@H](c1ccc(Cl)cc1)c1ccccn1 [chlorphenamine] (10 µM),morphology score,[1],0.0978
same,SARS-CoV-2 infection rate,[2],97.8% (inactive)
Cc1ncc(CSSCc2cnc(C)c(O)c2CO)c(CO)c1O [pyritinol] (10 µM),morphology score,[1],0.0152
same,SARS-CoV-2 infection rate,[2],100% (inactive)
CN1CCCCC1CCN1c2ccccc2Sc2ccc([S+](C)[O-])cc21 (configuration not stated) [mesoridazine] (10 µM),morphology score,[1],0.323
same,SARS-CoV-2 infection rate,[2],91% (inactive)
CN1C(=O)CCS(=O)(=O)C1c1ccc(Cl)cc1 (configuration not stated) [chlormezanone],inhibition of SARS-CoV-2 cytopathic effect,[3]; 1 nM,-2.2% (inactive)
same,inhibition of SARS-CoV-2 cytopathic effect,[3]; 8.33 nM,-0.15% (inactive)
same,inhibition of SARS-CoV-2 cytopathic effect,[3]; 100 nM,0.74% (inactive)
same,inhibition of SARS-CoV-2 cytopathic effect,[3]; 833.33 nM,0.68% (inactive)
same,inhibition of SARS-CoV-2 cytopathic effect,[3]; 10000 nM,1.19% (inactive)
NC(=O)c1cccc(-c2cccc(OC(=O)NC3CCCCC3)c2)c1,inhibition of SARS-CoV-2 cytopathic effect,[3]; 1 nM,1.14% (inactive)
same,inhibition of SARS-CoV-2 cytopathic effect,[3]; 8.33 nM,3.25% (inactive)
same,inhibition of SARS-CoV-2 cytopathic effect,[3]; 100 nM,1.96% (inactive)
same,inhibition of SARS-CoV-2 cytopathic effect,[3]; 833.33 nM,1.41% (inactive)
same,inhibition of SARS-CoV-2 cytopathic effect,[3]; 10000 nM,1.6% (inactive)
NCCC[C@H](N)CC(=O)N[C@H]1CNC(=O)[C@H]([C@H]2C[C@H](O)NC(N)=N2)NC(=O)/C(=C/NC(N)=O)NC(=O)[C@H](CO)NC(=O)[C@H](CO)NC1=O [viomycin],inhibition of SARS-CoV-2 cytopathic effect,[3]; 1 nM,2.35% (inactive)
same,inhibition of SARS-CoV-2 cytopathic effect,[3]; 8.33 nM,1% (inactive)
same,inhibition of SARS-CoV-2 cytopathic effect,[3]; 100 nM,-1.8% (inactive)
COc1ccc(CC2NCCc3c2[nH]c2ccc(C)cc32)c(Cl)c1OC (configuration not stated),inhibition of SARS-CoV-2 cytopathic effect,[3]; 1 nM,0.04% (inactive)
same,inhibition of SARS-CoV-2 cytopathic effect,[3]; 8.33 nM,1.87% (inactive)
same,inhibition of SARS-CoV-2 cytopathic effect,[3]; 100 nM,6.67% (inactive)
same,inhibition of SARS-CoV-2 cytopathic effect,[3]; 833.33 nM,-1.77% (inactive)
same,inhibition of SARS-CoV-2 cytopathic effect,[3]; 10000 nM,-7.05% (inactive)
CC(=O)[O][Hg][c]1ccccc1 [phenylmercuric-acetate],inhibition of SARS-CoV-2 cytopathic effect,[3]; 1 nM,-1.11% (inactive)
same,inhibition of SARS-CoV-2 cytopathic effect,[3]; 8.33 nM,-1.71% (inactive)
same,inhibition of SARS-CoV-2 cytopathic effect,[3]; 100 nM,-0.22% (inactive)
NCCC(=O)N[C@@H](Cc1c[nH]cn1)C(=O)O [carnosine],inhibition of SARS-CoV-2 cytopathic effect,[3]; 1 nM,-0.87% (inactive)
same,inhibition of SARS-CoV-2 cytopathic effect,[3]; 8.33 nM,-1.74% (inactive)
same,inhibition of SARS-CoV-2 cytopathic effect,[3]; 100 nM,-2.85% (inactive)
same,inhibition of SARS-CoV-2 cytopathic effect,[3]; 833.33 nM,-2.56% (inactive)
same,inhibition of SARS-CoV-2 cytopathic effect,[3]; 10000 nM,-17.4% (inactive)
CN(C)CCCC(=O)Nc1ccc(C(=O)Nc2cccc(Nc3ncc(Cl)c(-c4c[nH]c5ccccc45)n3)c2)cc1,inhibition of SARS-CoV-2 cytopathic effect,[3]; 1 nM,1% (inactive)
same,inhibition of SARS-CoV-2 cytopathic effect,[3]; 8.33 nM,-3.04% (inactive)
same,inhibition of SARS-CoV-2 cytopathic effect,[3]; 100 nM,-1.78% (inactive)
same,inhibition of SARS-CoV-2 cytopathic effect,[3]; 833.33 nM,-0.35% (inactive)
same,inhibition of SARS-CoV-2 cytopathic effect,[3]; 10000 nM,-3.93% (inactive)
CC(C)n1cnc2c(NCCc3ccc(O)cc3)nc(-c3csc4ccccc34)nc21 [stemregenin-1],inhibition of SARS-CoV-2 cytopathic effect,[3]; 1 nM,1.26% (inactive)
same,inhibition of SARS-CoV-2 cytopathic effect,[3]; 8.33 nM,0.69% (inactive)
same,inhibition of SARS-CoV-2 cytopathic effect,[3]; 100 nM,1.35% (inactive)
same,inhibition of SARS-CoV-2 cytopathic effect,[3]; 833.33 nM,-0.07% (inactive)
same,inhibition of SARS-CoV-2 cytopathic effect,[3]; 10000 nM,18.1% (active)
C[CH2][Hg][S]c1ccccc1C(=O)[O-].[Na+] [thiomersal],inhibition of SARS-CoV-2 cytopathic effect,[3]; 1 nM,0.94% (inactive)
same,inhibition of SARS-CoV-2 cytopathic effect,[3]; 8.33 nM,0.96% (inactive)
same,inhibition of SARS-CoV-2 cytopathic effect,[3]; 100 nM,1.12% (inactive)
COc1cc(NS(=O)(=O)c2ccc(N)cc2)nc(OC)n1 [sulphadimethoxine],inhibition of SARS-CoV-2 cytopathic effect,[3]; 1 nM,-0.84% (inactive)
same,inhibition of SARS-CoV-2 cytopathic effect,[3]; 8.33 nM,-2.06% (inactive)
same,inhibition of SARS-CoV-2 cytopathic effect,[3]; 100 nM,2.74% (inactive)
same,inhibition of SARS-CoV-2 cytopathic effect,[3]; 833.33 nM,-1.94% (inactive)
same,inhibition of SARS-CoV-2 cytopathic effect,[3]; 10000 nM,-0.74% (inactive)
CCCCC(CC)COc1ccc(-c2nc(-c3ccc(OC)cc3)nc(-c3ccc(OCC(CC)CCCC)cc3O)n2)c(O)c1 (configuration not stated) [bemotrizinol],inhibition of SARS-CoV-2 cytopathic effect,[3]; 1 nM,1.11% (inactive)
same,inhibition of SARS-CoV-2 cytopathic effect,[3]; 8.33 nM,3.46% (inactive)
same,inhibition of SARS-CoV-2 cytopathic effect,[3]; 100 nM,1.8% (inactive)
CN1CCN(c2nc3ccccc3nc2Cl)CC1 (10 µM),morphology score,[1],0.162
same,SARS-CoV-2 infection rate,[2],102% (inactive)
CC[C@H](C(=O)N1CCCC[C@H]1C(=O)O[C@H](CCc1ccc(OC)c(OC)c1)c1cccc(OCC(=O)NCCNC(=O)COc2cccc([C@@H](CCc3ccc(OC)c(OC)c3)OC(=O)[C@@H]3CCCCN3C(=O)[C@@H](CC)c3cc(OC)c(OC)c(OC)c3)c2)c1)c1cc(OC)c(OC)c(OC)c1,inhibition of SARS-CoV-2 cytopathic effect,[3]; 1 nM,-3.12% (inactive)
same,inhibition of SARS-CoV-2 cytopathic effect,[3]; 8.33 nM,-1.9% (inactive)
same,inhibition of SARS-CoV-2 cytopathic effect,[3]; 100 nM,-0.97% (inactive)
Cn1cnc([N+](=O)[O-])c1Sc1ncnc2[nH]cnc12 [azathioprine] (10 µM),morphology score,[1],0.172
same,SARS-CoV-2 infection rate,[2],95.5% (inactive)
NC12CC3CC(CC(C3)C1)C2 [amantadine] (10 µM),morphology score,[1],-0.265
same,SARS-CoV-2 infection rate,[2],110% (inactive)
